An excerpt weighted towards active compounds, which were near 10% of everything screened.
3T3 cytotox = NIH 3T3 cell cytotoxicity; NIH 3T3 viability, CellTiter-Glo ATP luminescence, 48-72 h; Potency, µM (highest dose often 96.7 µM), actives largely listed as inhibitors; 4.3% of 94,000 active; AID 1345082; also: nearly all actives have a fitted effect of over 55% in size
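Cytotoxicity was measured by CellTiter-Glo ATP luminescence after 48 or 72 h compound exposure at 37 °C. Mouse NIH 3T3 fibroblasts were seeded at 400 cells/well and dosed by 23 nL pin transfer.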
HEK293 tox = HEK 293 cell cytotoxicity; HEK 293 viability, ATP luminescence (CellTiter-Glo), 48-72 h; Potency, µM (highest dose often 115 µM), most hits filed as inhibitors; 6.6% of 94,000 active; AID 1345083; also: nearly all actives have a fitted effect of over 60% in size
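250 HEK 293 cells/well; compound by pintool; incubated 48 or 72 hr at 37 degree Celsius; CellTiter-Glo added, 10 min RT, luminescence imaged.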
NPR1 antag = antagonists of human natriuretic peptide receptor Npr1; 1.6% of 76,000 active; P16066; AID 1347048; HEK293 hNpr1 GloSensor cGMP, ANP-stimulated luminescence; Potency, µM (titrated, usually from 46.3 µM), most hits filed as inhibitors; calls by dose curve; also: nearly all actives have a fitted effect of over 60% in size
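HEK293 cells stably expressing human Npr1 and cGMP GloSensor pGS-40F, loaded 2 h with 2% GloSensor reagent, given compound 30 min at room temperature. Luminescence read before and 20 min after 0.1 nM hNppA.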
Luciferase inh = inhibitors of firefly (Photinus pyralis) luciferase; 2.5% of 76,000 active; Potency, µM (highest dose often 115 µM), hits mostly inhibitors; purified P. pyralis luciferase, luminescence, biochemical; also: nearly all actives have a fitted effect of over 65% in size
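Luminescence read by CCD imager after adding enzyme (10nM final) to wells holding compound, titrated in qHTS. Substrates 10uM each D-luciferin and ATP; buffer 50mM Tris acetate pH 7.5, 10mM Mg acetate, Tween-20, BSA.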
GPT2 inhibitor = GPT2 alanine aminotransferase inhibition. Q8TD30. Recombinant GPT2, coupled pyruvate oxidase/HRP Amplex Red fluorescence. Potency, µM (series often up to 57.7 µM), hits mostly inhibitors. 0.25% of 100,000 active. AID 1671188; also: nearly all actives have a fitted effect of over 60% in size
Target sequence (Q8TD30 whole entry, looked up): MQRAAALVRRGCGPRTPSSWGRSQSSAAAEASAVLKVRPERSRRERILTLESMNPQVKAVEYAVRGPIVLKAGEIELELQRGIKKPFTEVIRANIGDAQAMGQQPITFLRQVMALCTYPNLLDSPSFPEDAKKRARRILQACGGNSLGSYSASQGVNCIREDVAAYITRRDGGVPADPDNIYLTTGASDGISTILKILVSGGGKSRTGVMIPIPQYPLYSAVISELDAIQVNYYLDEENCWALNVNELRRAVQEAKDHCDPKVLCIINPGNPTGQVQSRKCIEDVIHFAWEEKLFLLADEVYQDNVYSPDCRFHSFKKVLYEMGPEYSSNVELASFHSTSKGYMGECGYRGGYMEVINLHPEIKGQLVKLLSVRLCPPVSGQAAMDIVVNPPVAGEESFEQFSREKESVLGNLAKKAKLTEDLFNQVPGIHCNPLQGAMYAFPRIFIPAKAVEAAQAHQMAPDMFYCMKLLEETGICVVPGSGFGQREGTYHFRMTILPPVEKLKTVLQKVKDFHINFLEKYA
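GPT2 10ng/uL, a-KG 250uM, L-Ala 2mM, HEPES pH7.5 + 0.0001% Tween; 30 min RT. Then Amplex mix (PO/HRP/ThPP), 30 min RT dark, fluorescence. AOA 50uM used as positive control.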
Of the large screens only hits and unclear results are named; the others gave an inactive call. Unless noted, calls follow the shape of the dose curve; as a rule, active = well fitted curve in the direction sought with a large enough effect; inconclusive = small, poorly fitted or top-dose-only effect, or another doubt; inactive = no such curve, though single readings can be large; an effect the other way counts as inactive or inconclusive.

O=C(Cc1ccccc1F)N1CCOc2ccc(CN3CCc4ccccc4C3)cc2C1	HEK293 tox 45µM
O=C1NC2(CCN(Cc3ccccc3C(F)(F)F)CC2)Oc2ccccc21	3T3 cytotox inconclusive, HEK293 tox 40µM
Cc1ccsc1C(=O)N1CCCn2cc(-c3cccc(C#N)c3)nc21	HEK293 tox inconclusive, Luciferase inh 32µM
CC1=C[C@@H](CNC(=O)c2cncnc2)[C@H](C(C)C)C[C@H]1Cc1nnc(-c2ccccc2F)o1	3T3 cytotox inconclusive, HEK293 tox inconclusive
C[C@@H](NC(=O)C1CCCCC1)c1c(-c2ccc(F)cc2)noc1C(=O)O	3T3 cytotox 39.8µM
CCc1ccc(CNC(=O)C2CCN(C(=O)c3ncn4c3COC(c3ccccc3)C4)CC2)cc1 (centres undefined)	Luciferase inh 35µM
CCN1c2cc(C(=O)Nc3ccc(C)cc3)ccc2C(=O)N2CCCCC21 (centres undefined)	3T3 cytotox 35µM, HEK293 tox 40µM, NPR1 antag inconclusive
COc1ccc(C)cc1NC(=O)CCc1ccc2c(c1)CN(C(=O)C1CC1)CCO2	HEK293 tox inconclusive
c1ccc(Cn2cc(CN3CCN(c4ccncc4)CC3)c(-c3cc4ccccc4o3)n2)cc1	3T3 cytotox 28µM, HEK293 tox 40µM
COCCN1C(=O)c2ccccc2C(C(=O)Nc2nc(C)cs2)C12CCCCC2 (centres undefined)	none
Cc1ccc(CNC(=O)C2CCc3nc(N4CCN(C(=O)C(C)C)CC4)sc3C2)o1 (centres undefined)	HEK293 tox 79µM
CCN1c2cc(C(=O)NCc3ccccc3OC)ccc2C(=O)N2CCCCCC21 (centres undefined)	3T3 cytotox inconclusive, HEK293 tox inconclusive
COc1ccc(NC(=O)N2CC(Oc3ccc(-c4nc(-c5ccccc5)no4)cc3)C2)cc1	HEK293 tox inconclusive, Luciferase inh 1.41µM
CN1CCN(C(=O)c2ccc3nc(-c4cccnc4)oc3c2)CC1	none (no result: NPR1 antag, Luciferase inh)
COCC1CN(C2CCC2)CC12CCN(C(=O)C1(c3ccccc3)CC1)CC2 (centres undefined)	3T3 cytotox inconclusive, HEK293 tox 31.6µM
COCCN1CCN(C[C@@H]2C=C(C)[C@H](Cc3nnc(C)o3)C[C@H]2C(C)C)CC1	3T3 cytotox inconclusive, HEK293 tox 89µM
COc1ccc2[nH]cc(CCNC(=O)C3Cn4cccc4C(=O)N3Cc3cccnc3)c2c1 (centres undefined)	3T3 cytotox inconclusive, HEK293 tox 89µM
O=C(Nc1ccccc1)N1Cc2[nH]cnc2C[C@H]1c1nc(-c2ccc3ccccc3c2)no1	none
Cc1ccc(CN2CCn3c(nn(-c4ccncc4)c3=O)C2)cc1	3T3 cytotox inconclusive, HEK293 tox inconclusive, NPR1 antag 20µM
Cc1noc(C)c1S(=O)(=O)N1CC(N(Cc2cccnc2)CC(C)C)C1	HEK293 tox inconclusive
CN1C(=O)c2cccn2CC1C(=O)NCCCc1ccccc1 (centres undefined)	none (no result: NPR1 antag, Luciferase inh)
CCOC(=O)C1=C(C)N=C2SC=C(CC(=O)Nc3cccc(OC)c3)N2C1c1cccc(OC)c1 (centres undefined)	3T3 cytotox inconclusive, HEK293 tox inconclusive
O=C(NC1CCN(c2cc(-c3ccccc3)[nH]n2)CC1)c1ccc2c(c1)OCO2	3T3 cytotox inconclusive, HEK293 tox inconclusive
COc1ccccc1C(=O)N1CCN(c2nccc(Nc3ccccc3Cl)n2)CC1	3T3 cytotox 28.2µM, HEK293 tox inconclusive (no result: NPR1 antag, Luciferase inh)
Cc1ccc(CN2CCN(C(=O)C3(Cc4cccnc4)CCCCC(=O)N3)CC2)cc1 (centres undefined)	HEK293 tox inconclusive
CN1c2cc(C(=O)Nc3ccc(OC(F)(F)F)cc3)ccc2C(=O)N2CCCCCC21 (centres undefined)	3T3 cytotox inconclusive, HEK293 tox inconclusive, NPR1 antag inconclusive, Luciferase inh inconclusive
COc1ccc(CN2C(=O)[C@@H]3C[C@@H](CN3Cc3ccccc3)Oc3ccccc32)cc1	3T3 cytotox inconclusive, HEK293 tox 50µM
CN1CCOc2c(C(=O)NCCc3cnc[nH]3)cc(-c3ccccc3F)cc21	3T3 cytotox inconclusive, HEK293 tox 89µM
N#Cc1ccc(CN2CCc3ncc(C(=O)NCCOc4ccccc4)n3CC2)cc1	3T3 cytotox inconclusive, HEK293 tox 71µM, NPR1 antag inconclusive
O=C(C1CCCN1C(=O)c1ccccc1Cl)N1CCC(N2CCOCC2=O)CC1 (centres undefined)	none (no result: NPR1 antag, Luciferase inh)
COC(=O)CNC(=O)C1CCCN1Cc1ccc(-c2cncnc2)cc1 (centres undefined)	3T3 cytotox inconclusive (no result: NPR1 antag, Luciferase inh)
COc1cccc(-c2cccc(CN3CCCC3C(=O)NCc3ccc(Cl)cc3)c2)c1 (centres undefined)	3T3 cytotox 39.8µM, HEK293 tox 39.8µM (no result: NPR1 antag, Luciferase inh, GPT2 inhibitor)
CC(C)CNc1ccc2c(n1)C(C)(C(=O)NC1CC1)CN(Cc1ccccc1)C2 (centres undefined)	3T3 cytotox inconclusive, HEK293 tox 63µM
O=C(NCc1ccco1)C1CCN(C(=O)c2ncn3c2COC(c2ccc(F)cc2)C3)CC1 (centres undefined)	Luciferase inh 22µM
Cc1ccccc1C(=O)N1CCC(N2C(=O)c3c(c(C)nn3-c3ccccc3)C2C)C1 (centres undefined)	3T3 cytotox inconclusive, HEK293 tox 45µM (no result: NPR1 antag, Luciferase inh, GPT2 inhibitor)
CC1=C[C@@H](CNC(=O)c2ccncc2)[C@H](C(C)C)C[C@H]1CC(=O)N1CCCC1	Luciferase inh inconclusive
CCC1=C(C(=O)OC)C(c2ccccc2)N2C(CC(=O)NCC3CCCO3)=CSC2=N1 (centres undefined)	3T3 cytotox inconclusive, HEK293 tox inconclusive
CCOC(=O)C1CCCN(C(=O)Cc2ccc(N(Cc3ccccc3)C(=O)c3ccco3)cc2)C1 (centres undefined)	3T3 cytotox inconclusive, HEK293 tox inconclusive
COc1ccccc1CN1CCC2(Cc3ccccc3CNC2=O)C1 (centres undefined)	HEK293 tox inconclusive (no result: NPR1 antag, Luciferase inh)
CN(C(=O)Cc1cccc(Cl)c1)C1CCCc2ccccc21 (centres undefined)	3T3 cytotox inconclusive, HEK293 tox 100µM
O=C(C[C@@H]1CCNC[C@@H]1Cc1cc(-c2ccccc2)on1)N1CCOCC1	none
Cc1cc(=O)n(CC(=O)Nc2ccc(C)c(C)c2)c(N(C)Cc2ccccc2)n1	3T3 cytotox inconclusive, HEK293 tox inconclusive, NPR1 antag inconclusive
COc1ccc(-c2ccc3c(c2)C(=O)N2CC[C@H](NC(=O)C4CCCC4)[C@H]2C(=O)N3)cc1	3T3 cytotox inconclusive, Luciferase inh 22.4µM
COc1cc(CNC(=O)c2cc(-c3ccc(F)cc3)cc3ncn(C)c23)ccn1	3T3 cytotox inconclusive, HEK293 tox inconclusive, Luciferase inh inconclusive
COc1cc(-c2cc3c(nc2-c2ccccc2)nc(C(=O)NCCN(C)C)n3C)ccn1	3T3 cytotox inconclusive, HEK293 tox inconclusive
COc1ccccc1Nc1ccnc(N2CCCC(C(=O)NCCCc3ccccc3)C2)n1 (centres undefined)	3T3 cytotox inconclusive, HEK293 tox 50µM (no result: NPR1 antag, Luciferase inh)
COCC1CN(C)CC12CCN(C(=O)CCCc1ccccc1)CC2 (centres undefined)	3T3 cytotox inconclusive, HEK293 tox inconclusive
Cc1ccc(C2Cn3cnc(C(=O)N4CCC(C(=O)NCc5ccc(F)cc5F)CC4)c3CO2)cc1 (centres undefined)	Luciferase inh inconclusive
O=C(c1ccc2nnc(-c3ccc(Cl)cc3)n2c1)N1CCN(c2ncccn2)CC1	none (no result: NPR1 antag, Luciferase inh)
COc1ccccc1C(=O)NC[C@@H]1C=C(C)[C@H](Cc2nc3ccncc3[nH]2)C[C@H]1C(C)C	3T3 cytotox inconclusive, HEK293 tox 35.5µM

Screens as filed in PubChem.
